Where a name gives a salt, the structure may show the parent alone. ± gives the standard deviation of the averaged measurements.
Tests used:
Test in all cases: growth (OD600 after 10 h); higher = more growth (less inhibition)
[1] = test system: E. coli TESEC Alr+ wild-type control; conditions: compound 0.1 mM; raw OD600 reference: median of DMSO wells 0.241, cell-free background 0.041
Experimental: (§1)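 TESEC Mtb Alr E. coli, or the Alr+ wild-type control, in 384-well plates with Prestwick library compounds at 0.1 mM and 1% DMSO, across arabinose induction levels of 1E3 to 1E7 nM. Growth is read as OD600 after 10 h at 37 °C in triplicate biological replicates.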

E. coli TESEC Mtb Alr [2] = conditions: compound 0.1 mM
Experimental: as §1

E. coli TESEC Mtb Asd = conditions: compound 0.1 mM
Experimental: (§2)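 TESEC E. coli strains in which the native enzyme is deleted and replaced by arabinose-inducible Mtb Asd, DapB, CysH or TrpD, each grown in its selective medium. Strains were screened against the Prestwick library at 0.1 mM and 1% DMSO in 384-well format at low and high arabinose induction. Growth is read as OD600 after 10 h in triplicate.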

E. coli TESEC Mtb DapB = conditions: compound 0.1 mM
Experimental: as §2

E. coli TESEC Mtb Alr [3] = conditions: compound 0.1 mM; remark: listed apart in the source
Experimental: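 TESEC Mtb Alr E. coli (ΔaraC ΔtolC ΔentC Δalr ΔdadX, arabinose-inducible Mtb Alr) or the Alr+ wild-type control strain, grown in defined M9-fructose medium without D-alanine in 96-well plates with Prestwick library compounds at 0.1 mM and 1% DMSO. Low Alr induction is 0.1 µM arabinose and high induction is 10 mM arabinose.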

[4] = arabinose 1000 nM, raw OD600 reference: median of DMSO wells 0.294, cell-free background 0.041
[5] = arabinose 10000 nM, raw OD600 reference: median of DMSO wells 0.264, cell-free background 0.041
[6] = arabinose 100000 nM, raw OD600 reference: median of DMSO wells 0.201, cell-free background 0.041
[7] = arabinose 1000000 nM, raw OD600 reference: median of DMSO wells 0.193, cell-free background 0.041
[8] = arabinose 10000000 nM, raw OD600 reference: median of DMSO wells 0.146, cell-free background 0.041
[9] = arabinose induction (level): High, raw OD600 reference: median of DMSO wells 0.331, cell-free background 0.041
[10] = arabinose induction (level): Low, raw OD600 reference: median of DMSO wells 0.417, cell-free background 0.041
[11] = arabinose induction (level): High, raw OD600 reference: median of DMSO wells […], cell-free background 0.041
[12] = arabinose induction (level): Low, raw OD600 reference: median of DMSO wells 0.227, cell-free background 0.041
[13] = arabinose 100 nM, raw OD600 reference: median of DMSO wells 0.413, cell-free background 0.052
[14] = arabinose 10000000 nM, raw OD600 reference: median of DMSO wells […], cell-free background 0.052

Row | SMILES | growth [1] | growth (E. coli TESEC Mtb Alr [2]; [4]) | growth (E. coli TESEC Mtb Alr [2]; [5]) | growth (E. coli TESEC Mtb Alr [2]; [6]) | growth (E. coli TESEC Mtb Alr [2]; [7]) | growth (E. coli TESEC Mtb Alr [2]; [8]) | growth (E. coli TESEC Mtb Asd; [9]) | growth (E. coli TESEC Mtb Asd; [10]) | growth (E. coli TESEC Mtb DapB; [11]) | growth (E. coli TESEC Mtb DapB; [12]) | growth (E. coli TESEC Mtb Alr [3]; [13]) | growth (E. coli TESEC Mtb Alr [3]; [14])
1 | O=C(Nc1ccccc1)OCC(CN1CCCCC1)OC(=O)Nc1ccccc1 (stereo unspecified) [Diperodon hydrochloride] | 0.193 ± 0.0045 | 0.249 ± 0.0066 | 0.259 ± 0.0044 | 0.231 ± 0.037 | 0.0876 ± 0.0038 | 0.154 ± 0.0081 | 0.235 ± 0.019 | 0.345 ± 0.065 | 0.2 ± 0.0073 | 0.223 ± 0.038 | 0.426 ± 0.0081 | 0.243 ± 0.028
2 | COc1ncnc(NS(=O)(=O)c2ccc(N)cc2)c1OC [Sulfadoxine] | 0.2282 ± 0.0012 | 0.28 ± 0.0075 | 0.251 ± 0.0051 | 0.192 ± 0.021 | 0.174 ± 0.007 | 0.14 ± 0.0077 | 0.306 ± 0.058 | 0.382 ± 0.062 | 0.195 ± 0.0074 | 0.237 ± 0.0097 | 0.4331 ± 0.0033 | 0.306 ± 0.007
3 | C[C@@H]1CCC[C@H](C)N1NC(=O)c1ccc(Cl)c(S(N)(=O)=O)c1 [Clopamide] | 0.235 ± 0.0084 | 0.294 ± 0.02 | 0.251 ± 0.0061 | 0.217 ± 0.022 | 0.173 ± 0.0061 | 0.135 ± 0.002 | 0.283 ± 0.036 | 0.354 ± 0.031 | 0.199 ± 0.01 | 0.225 ± 0.0079 | 0.419 ± 0.011 | 0.345 ± 0.015
4 | CCCCCCCN(CC)CCCC(O)c1ccc(NS(C)(=O)=O)cc1 (stereo unspecified) [Ibutilide fumarate] | 0.219 ± 0.041 | 0.298 ± 0.013 | 0.268 ± 0.01 | 0.183 ± 0.02 | 0.158 ± 0.0044 | 0.137 ± 0.001 | 0.271 ± 0.022 | 0.44 ± 0.022 | 0.197 ± 0.027 | 0.243 ± 0.019 | 0.408 ± 0.0059 | 0.313 ± 0.016
5 | CN[C@@H]1[C@H](O)[C@H](NC)[C@H]2O[C@@]3(O)C(=O)C[C@@H](C)O[C@H]3O[C@@H]2[C@H]1O [Spectinomycin dihydrochloride] | 0.0517 ± 0.00091 | 0.0841 ± 0.0062 | 0.0632 ± 0.0013 | 0.075 ± 0.0085 | 0.0512 ± 0.00079 | 0.05437 ± 0.00031 | 0.0788 ± 0.0045 | 0.0788 ± 0.0017 | 0.0987 ± 0.0037 | 0.104 ± 0.013 | 0.308 ± 0.021 | 0.0979 ± 0.014
6 | CCc1oc2ccccc2c1C(=O)c1cc(Br)c(O)c(Br)c1 [Benzbromarone] | 0.0407 ± 0.001 | 0.0448 ± 0.0076 | 0.0403 ± 0.00069 | 0.0421 ± 0.0019 | 0.03953 ± 0.00015 | 0.047 ± 0.0017 | 0.0473 ± 0.0012 | 0.0482 ± 0.002 | 0.0504 ± 0.0016 | 0.0491 ± 0.001 | 0.0588 ± 0.0027 | 0.0513 ± 0.0023
7 | Cc1cccc(Nc2ccccc2C(=O)O)c1C [Mefenamic acid] | 0.134 ± 0.0041 | 0.135 ± 0.0024 | 0.04523 ± 0.00015 | 0.141 ± 0.002 | 0.103 ± 0.0072 | 0.132 ± 0.0029 | 0.232 ± 0.03 | 0.26 ± 0.047 | 0.203 ± 0.027 | 0.208 ± 0.028 | 0.169 ± 0.094 | 0.149 ± 0.011
8 | COC(=O)Nc1nc2cc(C(=O)c3cccs3)ccc2[nH]1 [Nocodazole] | 0.251 ± 0.0038 | 0.292 ± 0.018 | 0.269 ± 0.0045 | 0.211 ± 0.0085 | 0.185 ± 0.0053 | 0.142 ± 0.0038 | 0.345 ± 0.023 | 0.415 ± 0.034 | 0.186 ± 0.0079 | 0.215 ± 0.044 | 0.419 ± 0.0079 | 0.382 ± 0.044
9 | Cc1onc(-c2ccccc2Cl)c1C(=O)N[C@@H]1C(=O)N2[C@@H]1SC(C)(C)[C@@H]2C(=O)O [Cloxacillin sodium salt] | 0.2567 ± 0.0017 | 0.288 ± 0.018 | 0.267 ± 0.005 | 0.217 ± 0.025 | 0.183 ± 0.0023 | 0.144 ± 0.0071 | 0.32 ± 0.051 | 0.41 ± 0.046 | 0.162 ± 0.01 | 0.208 ± 0.015 | 0.417 ± 0.0066 | 0.344 ± 0.014
10 | CCSc1ccc2c(c1)N(CCCN1CCN(C)CC1)c1ccccc1S2 [Thiethylperazine dimalate] | 0.0403 ± 0.00055 | 0.0413 ± 0.0013 | 0.0405 ± 0.0005 | 0.0425 ± 0.002 | 0.03993 ± 0.00021 | 0.0411 ± 0.00055 | 0.0483 ± 0.0004 | 0.0464 ± 0.0011 | 0.0474 ± 0.0002 | 0.04737 ± 0.00025 | 0.0513 ± 0.00084 | 0.0544 ± 0.0021
11 | O=C(NCC1CCCCN1)c1cc(OCC(F)(F)F)ccc1OCC(F)(F)F (stereo unspecified) [Flecainide acetate] | 0.2202 ± 0.00045 | 0.2999 ± 0.00055 | 0.276 ± 0.0049 | 0.188 ± 0.0093 | 0.168 ± 0.0038 | 0.143 ± 0.0024 | 0.263 ± 0.026 | 0.42 ± 0.091 | 0.178 ± 0.016 | 0.213 ± 0.019 | 0.412 ± 0.011 | 0.356 ± 0.018
12 | CCC(C)(C)c1ccc(CC(C)CN2C[C@@H](C)O[C@@H](C)C2)cc1 (stereo partly specified) [Amorolfine hydrochloride] | 0.0552 ± 0.0076 | 0.107 ± 0.0069 | 0.0519 ± 0.0014 | 0.0591 ± 0.0048 | 0.04143 ± 0.00023 | 0.0502 ± 0.0026 | 0.237 ± 0.052 | 0.284 ± 0.031 | 0.168 ± 0.02 | 0.197 ± 0.017 | 0.0639 ± 0.0015 | 0.0533 ± 0.0014
13 | CCOC(=O)[C@H](CCc1ccccc1)N[C@@H](C)C(=O)N1[C@H](C(=O)O)C[C@@H]2CCC[C@@H]21 [Ramipril] | 0.22 ± 0.014 | 0.292 ± 0.004 | 0.288 ± 0.01 | 0.19 ± 0.011 | 0.217 ± 0.004 | 0.14 ± 0.0088 | 0.253 ± 0.065 | 0.365 ± 0.092 | 0.188 ± 0.013 | 0.229 ± 0.0092 | 0.42 ± 0.0058 | 0.295 ± 0.022
14 | CCC1NC(=O)c2cc(S(N)(=O)=O)c(Cl)cc2N1 (stereo unspecified) [Quinethazone] | 0.248 ± 0.0085 | 0.281 ± 0.0094 | 0.266 ± 0.0054 | 0.219 ± 0.0029 | 0.199 ± 0.0047 | 0.13 ± 0.0037 | 0.419 ± 0.029 | 0.445 ± 0.051 | 0.212 ± 0.021 | 0.238 ± 0.047 | 0.415 ± 0.006 | 0.354 ± 0.022
15 | COc1cc2nc(N(C)CCCNC(=O)C3CCCO3)nc(N)c2cc1OC (stereo unspecified) [Alfuzosin hydrochloride] | 0.215 ± 0.0062 | 0.286 ± 0.005 | 0.252 ± 0.0042 | 0.192 ± 0.027 | 0.142 ± 0.008 | 0.155 ± 0.011 | 0.24 ± 0.029 | 0.361 ± 0.029 | 0.217 ± 0.007 | 0.229 ± 0.006 | 0.4 ± 0.013 | 0.318 ± 0.013
16 | Cc1ccsc1/C=C/C1=NCCCN1C [Morantel tartrate] | 0.248 ± 0.0087 | 0.306 ± 0.0079 | 0.252 ± 0.0038 | 0.204 ± 0.012 | 0.176 ± 0.0069 | 0.1525 ± 0.00097 | 0.358 ± 0.016 | 0.379 ± 0.034 | 0.205 ± 0.038 | 0.294 ± 0.089 | 0.409 ± 0.0089 | 0.259 ± 0.17
17 | O=C(O)c1cn(C2CC2)c2cc(N3CCNCC3)c(F)cc2c1=O [Ciprofloxacin hydrochloride monohydrate] | 0.0408 ± 0.00053 | 0.0398 ± 0.0012 | 0.0399 ± 0.0009 | 0.0402 ± 0.0002 | 0.0391 ± 0.00026 | 0.0402 ± 0.00036 | 0.0484 ± 0.0012 | 0.0498 ± 0.001 | 0.049 ± 0.00046 | 0.0712 ± 0.04 | 0.0528 ± 0.00085 | 0.0527 ± 0.0033
18 | COCC(=O)Nc1c(I)c(C(=O)NCC(O)CO)c(I)c(C(=O)N(C)CC(O)CO)c1I (stereo unspecified) [Iopromide] | 0.259 ± 0.016 | 0.329 ± 0.021 | 0.289 ± 0.014 | 0.237 ± 0.0091 | 0.188 ± 0.0057 | 0.156 ± 0.013 | 0.491 ± 0.0086 | 0.464 ± 0.028 | 0.213 ± 0.022 | 0.257 ± 0.043 | 0.401 ± 0.019 | 0.349 ± 0.018

Source: the supplement of paper PMC9262897, “Low-cost anti-mycobacterial drug discovery using engineered E. coli” (Nature Communications, 2022)
